According to PubChem BioAssay AID1159580 (chemical genetic matrix, 2015):
The whole screen tested about 5,500 compounds, of which about 2,000 (36%) were called active. Roughly 18% stayed inconclusive and do not appear here. Rule as the data show it: active = normalized growth mostly below about 0.91 (no sharp cut-off); inconclusive = no clear call, values can overlap the other calls; inactive = mostly above about 0.92. The list shows a part of the results.

Assay: chemical genetic growth profiling, strain panel (AID 1159580);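 also: tested at 20 µM; growth read once vehicle control cultures reached saturation at 30 °C; 1 = growth at the plate median or of vehicle wells; lower values mean less growth of the strain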
Conditions: growth OD

Measured: normalized growth

COC(=O)[C@H]1[C@H]2C[C@@H]3c4[nH]c5cc(OC)ccc5c4CCN3C[C@H]2C[C@@H](OC(=O)c2cc(OC)c(OC)c(OC)c2)[C@@H]1OC
inactive: S. cerevisiae deletion strains, locus YKL009W, strain mrt4, hits give low values 1.02 | S. cerevisiae deletion strains, locus YKL068W, hits give low values 1.01 | S. cerevisiae deletion strains, locus YKL085W, strain MDH1 (second series), hits give low values 1.01 | S. cerevisiae deletion strains, locus YKL085W, strain MDH1, hits give low values 1.01 | S. cerevisiae deletion strains, locus YKL160W, strain elf1, hits give low values 0.961 | S. cerevisiae deletion strains, locus YKL190W, strain CNB1, hits give low values 0.967 | S. cerevisiae deletion strains, locus YKR001C, strain vps1, hits give low values 1.03 | S. cerevisiae deletion strains, locus YKR026C, strain gcn3, hits give low values 0.99 | S. cerevisiae deletion strains, locus YKR091W, strain srl3, hits give low values 0.982 | S. cerevisiae deletion strains, locus YLL001W, strain dnm1, hits give low values 1.02 | S. cerevisiae deletion strains, locus YLL026W, hits give low values 0.975 | S. cerevisiae deletion strains, locus YLL041C, strain sdh2, hits give low values 0.983 | S. cerevisiae deletion strains, locus YLR027C, strain aat2, hits give low values 0.986 | S. cerevisiae deletion strains, locus YLR039C, strain RIC1, hits give low values 1.05 | S. cerevisiae deletion strains, locus YLR058C, strain SHM2, hits give low values 0.999 | S. cerevisiae deletion strains, locus YLR102C, strain apc9, hits give low values 1 | S. cerevisiae deletion strains, locus YLR113W, strain HOG1, hits give low values 0.971 | S. cerevisiae deletion strains, locus YLR221C, strain rsa3, hits give low values 1.02 | S. cerevisiae deletion strains, locus YLR258W, strain gsy2, hits give low values 0.965 | S. cerevisiae deletion strains, locus YLR262C, strain YPT6 (second series), hits give low values 1 | S. cerevisiae deletion strains, locus YLR262C, strain YPT6, hits give low values 1.05 | S. cerevisiae deletion strains, locus YLR268W, strain sec22, hits give low values 1.04 | S. cerevisiae deletion strains, locus YLR320W, strain mms22, hits give low values 0.978 | S. cerevisiae deletion strains, locus YLR330W, strain CHS5, hits give low values 1 | S. cerevisiae deletion strains, locus YLR342W, strain FKS1 (second series), hits give low values 0.951 | S. cerevisiae deletion strains, locus YLR342W, strain FKS1, hits give low values 0.959 | S. cerevisiae deletion strains, locus YLR357W, strain rsc2, hits give low values 0.977 | S. cerevisiae deletion strains, locus YLR370C, strain arc18, hits give low values 0.976 | S. cerevisiae deletion strains, locus YLR371W, strain rom2, hits give low values 1.01 | S. cerevisiae deletion strains, locus YLR384C, strain iki3, hits give low values 0.989 | S. cerevisiae deletion strains, locus YLR418C, strain cdc73, hits give low values 0.977 | S. cerevisiae deletion strains, locus YML016C, strain PPZ1, hits give low values 1 | S. cerevisiae deletion strains, locus YML032C, strain rad52, hits give low values 1.02 | S. cerevisiae deletion strains, locus YML120C, strain ndi1, hits give low values 1 | S. cerevisiae deletion strains, locus YML124C, strain tub3, hits give low values 1.02 | S. cerevisiae deletion strains, locus YMR058W, strain fet3, hits give low values 0.986 | S. cerevisiae deletion strains, locus YMR078C, strain ctf18, hits give low values 1.01 | S. cerevisiae deletion strains, locus YMR125W, strain sto1, hits give low values 0.986 | S. cerevisiae deletion strains, locus YMR129W, hits give low values 0.981 | S. cerevisiae deletion strains, locus YMR205C, strain PFK2, hits give low values 0.982 | S. cerevisiae deletion strains, locus YMR223W, strain ubp8, hits give low values 0.995 | S. cerevisiae deletion strains, locus YMR231W, strain pep5, hits give low values 1 | S. cerevisiae deletion strains, locus YMR263W, strain SAP30, hits give low values 0.979 | S. cerevisiae deletion strains, locus YMR307W, strain GAS1, hits give low values 0.912 | S. cerevisiae deletion strains, locus YNL067W, strain RPL9B, hits give low values 0.994 | S. cerevisiae deletion strains, locus YNL071W, strain lat1, hits give low values 0.971 | S. cerevisiae deletion strains, locus YNL128W, strain TEP1, hits give low values 1 | S. cerevisiae deletion strains, locus YNL153C, strain GIM3, hits give low values 1 | S. cerevisiae deletion strains, locus YNL183C, strain NPR1, hits give low values 0.949 | S. cerevisiae deletion strains, locus YNL209W, strain ssb2, hits give low values 0.984 | S. cerevisiae deletion strains, locus YNL233W, strain BNI4, hits give low values 0.997 | S. cerevisiae deletion strains, locus YNL248C, strain rpa49, hits give low values 0.955 | S. cerevisiae deletion strains, locus YNL250W, strain rad50, hits give low values 1.01 | S. cerevisiae deletion strains, locus YNL271C, strain bni1, hits give low values 1.02 | S. cerevisiae deletion strains, locus YNL298W, strain CLA4, hits give low values 1.02 | S. cerevisiae deletion strains, locus YNL307C, strain MCK1, hits give low values 1.01 | S. cerevisiae deletion strains, locus YNL322C, strain KRE1 (second series), hits give low values 0.976 | S. cerevisiae deletion strains, locus YNL322C, strain KRE1, hits give low values 0.995 | S. cerevisiae deletion strains, locus YNR049C, strain mso1, hits give low values 0.972 | S. cerevisiae deletion strains, locus YNR052C, strain pop2, hits give low values 1 | S. cerevisiae deletion strains, locus YOL006C, strain TOP1, hits give low values 0.989 | S. cerevisiae deletion strains, locus YOL012C, strain htz1 0.714 | S. cerevisiae deletion strains, locus YOL147C, strain pex11, hits give low values 1.02 | S. cerevisiae deletion strains, locus YOR001W, strain rrp6, hits give low values 1.03 | S. cerevisiae deletion strains, locus YOR061W, strain CKA2, hits give low values 0.999 | S. cerevisiae deletion strains, locus YOR069W, strain VPS5, hits give low values 1 | S. cerevisiae deletion strains, locus YOR070C, strain gyp1, hits give low values 0.983 | S. cerevisiae deletion strains, locus YOR080W, strain dia2, hits give low values 0.982 | S. cerevisiae deletion strains, locus YOR083W, strain WHI5, hits give low values 0.948 | S. cerevisiae deletion strains, locus YOR106W, strain vam3, hits give low values 0.947 | S. cerevisiae deletion strains, locus YOR136W, strain idh2, hits give low values 1.02 | S. cerevisiae deletion strains, locus YOR144C, strain elg1, hits give low values 1.01 | S. cerevisiae deletion strains, locus YOR184W, strain ser1, hits give low values 1.04 | S. cerevisiae deletion strains, locus YOR231W, strain MKK1, hits give low values 0.983 | S. cerevisiae deletion strains, locus YOR265W, strain rbl2, hits give low values 0.988 | S. cerevisiae deletion strains, locus YOR270C, strain vph1, hits give low values 0.969 | S. cerevisiae deletion strains, locus YOR290C, strain snf2, hits give low values 0.948 | S. cerevisiae deletion strains, locus YOR316C, strain cot1, hits give low values 1.01 | S. cerevisiae deletion strains, locus YPL051W, strain arl3, hits give low values 0.979 | S. cerevisiae deletion strains, locus YPL055C, strain LGE1, hits give low values 0.972 | S. cerevisiae deletion strains, locus YPL078C, strain atp4, hits give low values 0.972 | S. cerevisiae deletion strains, locus YPL106C, strain sse1, hits give low values 0.895 | S. cerevisiae deletion strains, locus YPL240C, strain hsp82, hits give low values 0.992 | S. cerevisiae deletion strains, locus YPL241C, strain CIN2, hits give low values 0.997 | S. cerevisiae deletion strains, locus YPL256C, strain CLN2, hits give low values 0.983 | S. cerevisiae deletion strains, locus YPR119W, strain clb2, hits give low values 1.01 | S. cerevisiae deletion strains, locus YPR141C, strain kar3, hits give low values 1.02 | S. cerevisiae deletion strains, locus YPR163C, strain tif3, hits give low values 1.02 | S. cerevisiae deletion strains, locus YPR167C, strain met16, hits give low values 1.01 | S. cerevisiae deletion strains, strain wtn01, hits give low values 1.01 | S. cerevisiae strains, strain wild type, hits give low values 0.986
